# Bioassay records as filed in PubChem BioAssay.
# Most compounds without a hit are left out; they make up all but 19% or so of the library.
# HT1080 IDH1KD tx: qHTS for induction of synthetic lethality in tumor cells producing 2HG: qHTS for the HT-1080-IDH1KD cell line; HT-1080 IDH1 knockdown viability, ATP luminescence, 48 h; Potency, µM (doses to about 46.1 µM), usual class: cytotoxic; actives 2% (n = 360,000); AID 686971, 2013
#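 CellTiter-Glo luminescence after 48 h compound exposure at 37 degrees C of IDH1-knockdown HT-1080 cells in 5% FBS RPMI. %Activity scaled between DMSO wells and cell-free media wells, with curves fitted and assigned curve classes.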
# TDP1 cell noCPT: qHTS for Inhibitors of human tyrosyl-DNA phosphodiesterase 1 (TDP1): qHTS in cells in absence of CPT; Potency, µM (highest dose often 46.2 µM), hits mostly inhibitors; AID 686978, 2013; DT40 Tdp1-/- hTDP1 cells, no CPT, ATP luminescence, 48 h; actives 15% (n = 420,000); further: nearly all actives have a fitted effect of over 55% in size
#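 Seeded 400 DT40-hTDP1 cells/well (vehicle DMSO, no 20 nM CPT); pinned compounds; ≥48 hr at 37 °C; CellTiter-Glo luminescence as viability measure.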
# ELG1 repair inh: qHTS screen for small molecules that inhibit ELG1-dependent DNA repair in human embryonic kidney (HEK293T) cells expressing luciferase-tagged ELG1 | HEK293T ELG1-luciferase reporter, luminescence, 16 h; DNA damage induced by 5-fluorouridine | Potency, µM (titrated, usually from 46.1 µM), actives largely listed as inhibitors | actives 2.3% (n = 330,000); further: nearly all actives have a fitted effect of over 55% in size
#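 5-Fluorouridine DNA damage + compound/DMSO, 2,000 cells/well, 16 h, 37 °C/5% CO2. ONE-Glo, 30 min RT, luminescence. Readout = decrease in reporter signal.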
# IL-1B inflam inh: qHTS for Inhibitors of Inflammasome Signaling: IL-1-beta AlphaLISA Primary Screen. THP-1 LPS/ATP IL-1B secretion, AlphaLISA, 16 h; active compounds read low. activity change, % at 57.5 µM. actives 4.7% (n = 360,000); in the data active means activity change below about -50%; inconclusive means mostly about -30% to -49%
#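 THP-1 cells pretreated 1 hr with compounds (up to 57.5 uM final), then stimulated with LPS (250 ng/mL final) plus ATP (1.25 mM final); secreted IL-1B measured by AlphaLISA after 16 hr, decreased signal indicating inhibition.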
# DT40 TDP1 CPT: qHTS for Inhibitors of human tyrosyl-DNA phosphodiesterase 1 (TDP1): qHTS in cells in presence of CPT | chicken DT40 Tdp1-/-;hTDP1 cells + 20 nM CPT, ATP luminescence, 48 h | Potency, µM (doses to about 46.2 µM), hits mostly inhibitors | actives 12% (n = 420,000); further: nearly all actives have a fitted effect of over 55% in size
#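 Cell growth measured by CellTiter-Glo luminescence after a minimum 48 h, 37 C compound exposure with 20 nM CPT in Tdp1-knockout DT40 cells stably expressing hTDP1, seeded 400/well; qHTS titration format.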
# HT1080-NT tox: qHTS for induction of synthetic lethality in tumor cells producing 2HG: qHTS for the HT-1080-NT fibrosarcoma cell line; HT-1080-NT fibrosarcoma viability, CellTiter-Glo ATP luminescence, 48 h; Potency, µM (titrated, usually from 46.1 µM), hits mostly cytotoxic; actives 1.6% (n = 360,000); AID 686970, 2013;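 further: NT is the 2HG producing partner of a matched IDH1 knockdown line; nearly all actives have a fitted effect of over 55% in size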
#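 Fibrosarcoma NT cells, 750 per well in 5% FBS RPMI, were exposed to compound for 48 hours. Viability: CellTiter-Glo luminescence.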
# Hits are given with their value; – = inactive; ? = inconclusive; · = no result given; [ ] = remark or other dose. Unless noted, the call rests on the fitted dose curve; in most records, active means well fitted curve in the direction sought with a large enough effect; inconclusive means small, poorly fitted or top-dose-only effect, or another doubt; inactive means no such curve, though single readings can be large; an effect the other way counts as inactive or inconclusive.
SMILES,HT1080 IDH1KD tx,TDP1 cell noCPT,ELG1 repair inh,IL-1B inflam inh,DT40 TDP1 CPT,HT1080-NT tox
COCCNC(=O)C1CCCN(Cc2ccc(-c3ccccc3)cc2)CC1 (stereo unspecified),–,–,·,–,?,?
CCN(CC)S(=O)(=O)c1ccc(NC(=O)C(C)N(c2ccc(OC)cc2)S(C)(=O)=O)cc1 (stereo unspecified),–,18µM,?,–,?,–
N#Cc1ccc(NC(=O)Cn2c3[n+](c4ccc(C(F)(F)F)cc42)CCCCC3)cc1,–,?,–,–,?,–
Cc1cccc(-n2c(-c3ccccc3)c[nH]c2=S)c1C,–,11.6µM,–,–,?,–
COc1ccc(-c2[nH]ncc2/C=N/NC(=O)c2ccncc2)c(OC)c1,–,–,–,–,–,–
CCOC(=O)/C(=N/Nc1ccccc1)Sc1nnc(CCc2ccccc2)n1-c1ccccc1,–,–,–,-73.3,–,–
CCOC(=O)c1ccccc1NC(=O)COC(=O)c1cc([N+](=O)[O-])ccc1N1CCOCC1,–,6.51µM,?,?,?,–
O=C1[C@H]2[C@@H](c3ccc(C(F)(F)F)cc3)N[C@]3(CCCN(Cc4ccc(C(F)(F)F)cc4)C3=O)[C@H]2C(=O)N1Cc1ccccc1,?,18µM,·,?,18µM,–
O=C(Nc1ccc2nc3n(c(=O)c2c1)CCCCC3)c1cc([N+](=O)[O-])ccc1F,?,2.59µM,?,-93.4,6.51µM,?
COc1ccc(CN(C(=O)c2cc(=O)c3ccccc3o2)C2CCS(=O)(=O)C2)cc1OC (stereo unspecified),–,?,–,–,–,–
CCc1noc(C)c1C(=O)OC(C)C(=O)c1c(C)[nH]c2ccccc12 (stereo unspecified),–,?,–,–,16.4µM,–
O=C(c1cc(COc2ccc(F)cc2Cl)on1)N1CCCCC1c1cccnc1 (stereo unspecified),–,13µM,–,?,16.4µM,–
NC(=O)c1cccc(-c2ccnc3c2CC(C(=O)NCc2ccc(F)c(F)c2)O3)c1 (stereo unspecified),·,8.2µM,·,–,4.6µM,·
CC1CC(C)CN(S(=O)(=O)c2ccc(C(=O)NCc3ccc4c(c3)OCO4)cc2)C1 (stereo unspecified),–,?,?,–,16µM,–
CCN(CC)CCN(C(=O)CCOc1ccccc1)c1nc2c(F)cc(F)cc2s1,–,18µM,–,?,?,–
Cc1cc(C(=O)COC(=O)Cc2n[nH]c(=O)c3ccccc23)c(C)n1-c1cccc(C(F)(F)F)c1,–,16µM,23µM,–,?,–
O=C(NN=Cc1ccc2c(c1)OCO2)C1CC1,–,–,·,–,–,–
O=C(Nc1cccnc1Cl)C1=NN(c2ccccc2)C(=O)CC1,–,–,–,–,?,–
O=C(O)c1ccc(N2C(=O)CC(N3CCN(c4cccc(Cl)c4)CC3)C2=O)cc1 (stereo unspecified),–,3.26µM,?,–,–,–
CCOc1ccc(NC(=S)N2CCN(C/C=C/c3ccccc3)CC2)cc1,–,18µM,–,?,?,–
CC(=O)N1c2ccc(S(=O)(=O)NCCC(=O)NCc3ccc(Cl)cc3)cc2CC1C (stereo unspecified),–,15µM,?,–,?,–
O=C(Nc1ccc2nc3n(c(=O)c2c1)CCCCC3)c1c(F)ccc([N+](=O)[O-])c1F,14.6µM,2.31µM,?,-101.8,2.59µM,9.2µM
O=C(CN(Cc1ccco1)C(=O)c1ccc(Cl)cc1)Nc1c(Cl)cc(Cl)cc1Cl,–,–,–,–,–,–
CCc1cccc(NC(=O)CSC2=Nc3ccccc3N=C(c3ccc(F)cc3)C2)c1,·,13µM,·,·,21µM,·
O=C(c1cc2c(ccc3ccccc32)oc1=O)N1CCCC1,–,–,–,-52,–,–
SMILES,HT1080 IDH1KD tx,TDP1 cell noCPT,ELG1 repair inh,IL-1B inflam inh,DT40 TDP1 CPT,HT1080-NT tox
COc1ccc(-c2nnc(N(C)C(=O)c3ccco3)s2)cc1OC,–,–,?,–,–,–
CC(=O)c1c(C)n(-c2ccccc2)c2ccc(O)cc12,–,?,?,–,–,–
C=C1C=C(C(F)F)n2ncc(C(=O)NC(C)CC)c2N1 (stereo unspecified),·,–,·,·,–,·
CCC(=O)N(CCC(Cc1ccccc1)c1ccco1)Cc1ccco1 (stereo unspecified),–,14.6µM,–,–,18.4µM,–
CCOC(=O)[C@@H]1[C@H]2COc3ccccc3[C@@H]2N2C(=O)N(c3cccc(C)c3)C(=O)[C@]12C,–,?,?,–,?,–
O=C(c1ccc(Cl)cc1)N1CCN(S(=O)(=O)/C=C/c2ccccc2)CC1,–,21µM,?,?,?,–[9.24 µM]
Cc1nn(CCCC(=O)Nc2cccc(C(F)(F)F)c2)c(=O)c2nn(-c3ccccc3)c(C)c12,·,–,·,·,–,·
Cc1ccc(S(=O)(=O)N(C)CCN(C)S(=O)(=O)c2ccc(C)cc2)cc1,–,23µM,·,–,?,–
CC1CCN(C(=O)c2ccc([N+](=O)[O-])o2)CC1,–,–,–,–,?,–
CCN(CC)S(=O)(=O)c1ccc(/C=C/C(=O)OCC(=O)NCc2cccs2)cc1,–,?,?,–,21µM,–
CCCc1nc2ccccc2c(C(=O)OCC(=O)NCc2ccc3c(c2)OCO3)c1CC,–,?,?,–,?,–
CCN(C(=O)CN1C(=O)NC2(CCCC2)C1=O)c1nc2c(C)cccc2s1,–,13µM,·,–,?,–
CCOc1ccc(NC(=O)CSc2nccn2Cc2ccco2)cc1,–,?,?,–,?,–
Cn1cc([N+](=O)[O-])c(C(=O)N/N=C/c2ccc3c(c2)OCO3)n1,–,–,?,–,–,–
O=C(CSc1nnc(-c2ccco2)n1Cc1ccco1)Nc1ccccc1,–,–,?,–,–,–
CCOc1ccccc1C(=O)NCC(=O)NNC(=O)c1csc(N2CCOCC2)n1,–,–,·,–,–,–
C/C(=N\NC(=O)Cc1ccc(Cl)cc1)c1cccnc1,–,–,–,–,–,–
COc1cc(NC(=O)c2ccccc2F)c(OC)cc1NC(=O)CN1CCCCC1,–,16µM,?,-57,?,–
O=C(c1cc2ccc3cccnc3c2[nH]1)N1CCN(c2cccc(C(F)(F)F)c2)CC1,·,–,·,·,?,·
CC1CCN(S(=O)(=O)c2ccc(C(=O)Nc3nnc(-c4ccncc4)o3)cc2)CC1,?,?,?,–,?,?
